Measured values reported in the supplement of paper PMC11417369.
± gives the standard deviation of the averaged measurements. In all, about 25,000 sequences were measured (“ln(normalized median fluorescence intensity)”: median about 7.9, highest 2% from about 11 on). Only a selection was taken, and the highest values are over-represented in it overall.

system: PfAP2-I AP2 domain 3 (GST-tagged); assay: gcPBM binding intensity (ln(normalized median fluorescence intensity)); higher = stronger DNA binding
How it was run: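 After 1 h on an Agilent 4 × 180k array of primer-extended double-stranded 36-bp intergenic genomic probes and negative controls, bound GST-tagged P. falciparum DNA-binding domains were detected with Alexa488 anti-GST antibody and scanned at 488 nm. The domains had been expressed in E. coli, and binding took place in 1× PBS with 1% milk, 0.2 mg/ml BSA, 0.5% salmon testes DNA and 0.03% Triton X-100. Binding intensity is the highest Masliner-normalised natural-log median intensity across replicate spots of either probe orientation.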

Sequence	gcPBM binding intensity (ln)
AGAATATAATTTTTATGTACATATATTAAATATATT [XGTACX_site8521]	7.6 ± 0.37
ATGTGATAGAAGTACACACACATATGTATTTATAAT [CACACA_site5075]	7.84 ± 0.59
TAAAAATTAAAAAGGGTGCAAAAAAAAAAAAAAAAA [GTGCAC_site9733]	11 ± 0.61
CATATTTGCACTTTCACACATAAATATATAACTATA [CACACA_site6016]	11 ± 0.89
TATATAAATTAACCAGTGCATTATTTGGAAATTATT	11.1 ± 0.59
ATATAATTAAAAACATGTACATATATATATATATAT [XGTACX_site2882]	9.27 ± 0.2
TATGAAGTGCACAATACACACTAATTCTATATAAAT [CACACA_site7269]	11 ± 0.71
GTTATATTTAAAATAGTGCAATAAAAATAATAATAT	11.4 ± 0.67
GATAAAATGAGACCAGTGCATTATTAGTTGTACACC	11.3 ± 0.53
TTATATTTAGTATATGCACACTTTATGTTTGTTATT [CACACA_site5163]	9.29 ± 0.21
TAGGGATTATACCACACACACATACACATAAATATA [CACACA_site3178]	7.86 ± 0.32
AAAATTAGATTATGCACACACACTTAAAAATAATAA [CACACA_site1975]	9.97 ± 0.46
GCAAGGTCCACACTGGTGCATTAAAAATAAAATATA [GTGCAC_site9956]	11.6 ± 0.41
ATATATATTATCATTGTGCACTTATTTATATACCTT	11.1 ± 0.15
TATTTAATTATATAAAATTAAATTTTTAATTCTTCC [CACACA_negctrl_site473]	7.28 ± 0.53
TTTTTTTTTTTTTTCTGTACTTAAAAAGGGGGAGAA [XGTACX_site3799]	8.79 ± 0.7
TGAAAAATATAAGGTTGTACTTACATCGGGAATAAT [XGTACX_site4701]	8.05 ± 0.55
TTAATTATGGACAGGGTGCACATGAATAATAATACC	11 ± 0.18
ATTTATATATATGTATGTACGTATGTGTGTATATGT [XGTACX_site7587]	8.55 ± 0.27
TATATTAACAAAATGGTGCAATAATTTCTATATTAT [GTGCAC_site9857]	11.3 ± 0.61
AAGATATCTAAGGAAATTAAACTACCAAAATATATA [TGCATGCA_negctrl_site338]	7.39 ± 0.59
ATTAGTATAATGTAACTTAGTTAATAGTGCTAATAT [CACACA_negctrl_site764]	9.54 ± 0.4
TATATAATAAGAAAATATGTGCGTAGTTCAGCAAAA [XGTACX_negctrl_site304]	8.26 ± 0.74
TCACATTTTGGACACGTGCACATATATTTGATACAT	9.48 ± 0.33
TTTTATTAAAACCACGCATGCAGAGGAAACGGTGAG [TGCATGCA_site1029]	8.45 ± 0.64
AAAGATGGAGTGATATGTACTGATATATTATTATAT [XGTACX_site6500]	7.62 ± 0.67
ATTAAATTAAAATAATGTACTTAATACTTTTGCTTA [XGTACX_site8404]	7.39 ± 0.39
